Inconclusive results are not listed. Activity calls are given as the source filed them. Rule for the calls, unless noted: active = hit-call score of the fitted dose curve at least 0.9, where 1 is the maximum; inactive = score below 0.9.
Key:
[1] = ATG_M_06_TRANS: Attagene TRANS-FACTORIAL HepG2 Assay for M06 Transcription Factor (Internal Marker) (AID 2282983; active = hit-call score of the fitted dose curve at least 0.9, where 1 is the maximum;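 note: reporter transcript level by RT-PCR then capillary electrophoresis fluorescence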); conditions: HepG2 Attagene TRANS M06 internal marker reporter
Procedure, shortened: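 Cells: HepG2, transient multi-reporter transfection. Exposure: 24 h. Detection: RT-PCR, 6-FAM labelling, HpaI digestion (2 h, 37 °C), capillary electrophoresis. Baseline: DMSO.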

[2] = target: Transcriptional activator Myb (Homo sapiens) (UniProt P10242); test: ATG_Myb_CIS: Attagene CIS-FACTORIAL HepG2 Assay for human Myeloblastosis (Myb) Proto-Oncogene Transcription Factor (AID 2282986); conditions: HepG2 Attagene CIS-FACTORIAL Myb reporter transcription; actives raise or lower the signal
Chain of Transcriptional activator Myb (Homo sapiens) (P10242 whole entry, looked up): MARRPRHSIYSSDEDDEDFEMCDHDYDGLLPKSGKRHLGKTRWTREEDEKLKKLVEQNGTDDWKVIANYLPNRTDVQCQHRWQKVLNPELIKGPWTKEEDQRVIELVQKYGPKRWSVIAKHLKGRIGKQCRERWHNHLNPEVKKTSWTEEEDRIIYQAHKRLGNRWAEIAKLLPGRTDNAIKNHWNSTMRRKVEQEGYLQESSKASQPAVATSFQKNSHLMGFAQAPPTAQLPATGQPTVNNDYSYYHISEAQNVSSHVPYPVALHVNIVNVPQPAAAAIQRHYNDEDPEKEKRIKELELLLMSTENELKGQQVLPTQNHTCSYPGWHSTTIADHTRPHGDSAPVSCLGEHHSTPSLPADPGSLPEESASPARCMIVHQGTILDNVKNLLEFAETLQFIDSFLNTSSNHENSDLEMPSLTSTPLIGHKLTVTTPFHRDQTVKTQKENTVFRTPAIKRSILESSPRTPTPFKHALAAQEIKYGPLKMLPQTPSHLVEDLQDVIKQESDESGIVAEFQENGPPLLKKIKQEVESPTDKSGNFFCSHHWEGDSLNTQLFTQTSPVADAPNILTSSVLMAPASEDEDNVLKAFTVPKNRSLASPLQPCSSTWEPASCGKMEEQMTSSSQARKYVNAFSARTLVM
Procedure, shortened: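 HepG2 cells were transiently transfected with cis-regulated multiple reporter transcription units reflecting endogenous Myb activity, then exposed to compound for 24 hours. Reporter mRNA was measured by RT-PCR with capillary electrophoresis; bidirectional fitting versus DMSO baseline.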

[3] = target: Nuclear respiratory factor 1 (Homo sapiens) (UniProt Q16656); test: ATG_NRF1_CIS: Attagene CIS-FACTORIAL HepG2 Assay for human Nuclear Respiratory Factor 1 (NRF1) Orphan Gene (AID 2282987); conditions: HepG2 NRF1 cis-element reporter, Attagene multiplex; actives raise or lower the signal
Chain of Nuclear respiratory factor 1 (Homo sapiens) (Q16656 whole entry, looked up): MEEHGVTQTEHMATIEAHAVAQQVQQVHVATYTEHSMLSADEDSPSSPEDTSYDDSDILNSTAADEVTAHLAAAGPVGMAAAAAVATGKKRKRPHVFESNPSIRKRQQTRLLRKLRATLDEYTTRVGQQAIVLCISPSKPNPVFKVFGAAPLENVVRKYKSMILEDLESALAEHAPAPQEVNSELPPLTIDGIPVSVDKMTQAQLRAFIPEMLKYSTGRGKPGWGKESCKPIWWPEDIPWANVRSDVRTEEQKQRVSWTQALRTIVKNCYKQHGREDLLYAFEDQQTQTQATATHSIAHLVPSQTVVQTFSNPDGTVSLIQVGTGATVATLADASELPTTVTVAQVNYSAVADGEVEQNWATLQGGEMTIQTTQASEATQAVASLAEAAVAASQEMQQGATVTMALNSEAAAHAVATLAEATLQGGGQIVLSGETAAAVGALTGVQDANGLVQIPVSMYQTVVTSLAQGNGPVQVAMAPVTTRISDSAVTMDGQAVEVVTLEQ
Procedure, shortened: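 HepG2 cells transiently transfected with multiple reporter transcription units under cis-regulatory promoter control, so endogenous transcription-factor activity is read. After 24 h compound exposure, reporter mRNA quantified by RT-PCR, fluorescent labelling, HpaI digestion and capillary electrophoresis; bidirectional fitting versus DMSO.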

[4] = ATG_NFI_CIS: Attagene CIS-FACTORIAL HepG2 Assay for human Nuclear Factor I (NFI) (AID 2282989); conditions: HepG2 cis-regulatory reporter, NFI response element transcription; actives raise or lower the signal
Procedure, shortened: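 HepG2 cells transiently transfected with cis-element-driven multiplexed reporter transcription units, dosed for 24 h. Reporter mRNA quantified by RT-PCR, fluorescent labelling, HpaI digestion and capillary electrophoresis; bidirectional fit versus DMSO baseline.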

[5] = target: Myc proto-oncogene protein (Homo sapiens) (UniProt P01106); test: ATG_Myc_CIS: Attagene CIS-FACTORIAL HepG2 Assay for human Myelocytomatosis (Myc) Proto-Oncogene Transcription Factor (AID 2282990); conditions: HepG2, Attagene cis-reporter transcription factor activity; actives raise or lower the signal
Chain of Myc proto-oncogene protein (Homo sapiens) (P01106 whole entry, looked up, the tested form may be a part): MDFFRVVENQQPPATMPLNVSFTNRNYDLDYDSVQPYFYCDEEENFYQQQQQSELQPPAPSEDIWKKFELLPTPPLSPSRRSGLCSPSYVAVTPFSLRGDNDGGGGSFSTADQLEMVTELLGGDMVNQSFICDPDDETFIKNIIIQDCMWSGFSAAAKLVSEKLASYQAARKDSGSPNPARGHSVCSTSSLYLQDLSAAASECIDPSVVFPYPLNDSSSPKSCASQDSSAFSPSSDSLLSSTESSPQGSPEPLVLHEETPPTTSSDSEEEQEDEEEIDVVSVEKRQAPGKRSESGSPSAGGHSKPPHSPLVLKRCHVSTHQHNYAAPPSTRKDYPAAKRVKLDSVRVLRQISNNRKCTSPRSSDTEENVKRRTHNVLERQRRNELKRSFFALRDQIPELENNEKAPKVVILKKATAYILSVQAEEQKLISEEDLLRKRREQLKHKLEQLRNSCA
Procedure, shortened: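 After 24 h chemical treatment of HepG2 cells carrying multiplexed cis-regulated reporter constructs, reporter transcripts quantified by RT-PCR and capillary electrophoresis of fluorescent fragments. Gain or loss fitted against DMSO baseline.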

[6] = ATG_NF_kB_CIS: Attagene CIS-FACTORIAL HepG2 Assay for human Nuclear Factor Kappa B (NF-kB) (AID 2282991); conditions: HepG2 Attagene cis-factorial NF-kB reporter mRNA; actives raise or lower the signal
Procedure, shortened: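 HepG2 cells transiently transfected with multiplexed cis-element reporter units measuring endogenous transcription factor activity; reporter mRNA read 24 h after dosing by RT-PCR, fluorescent labelling, HpaI digestion and capillary electrophoresis. Bidirectional fit against DMSO baseline.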

[7] = ATG_NRF2_ARE_CIS: Attagene CIS-FACTORIAL HepG2 Assay for human Nuclear Factor Erythroid 2 Related Factor 2 (NFR2) response to Antioxidant Response Elements (ARE) (AID 2282992); conditions: HepG2 Attagene ARE/NRF2 reporter, transcription factor activity; actives raise or lower the signal;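 for AC50: reporter mRNA level measured by RT-PCR and capillary electrophoresis fluorescence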
Procedure, shortened: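 Transient MRTU transfection of HepG2; 24 h compound exposure; TriZol RNA, RT with oligo(dT), PCR, 6-FAM primer extension, HpaI cut, CE. Bidirectional fit vs DMSO.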

[8] = target: Cellular tumor antigen p53 (Homo sapiens) (UniProt P04637); test: ATG_p53_CIS: Attagene CIS-FACTORIAL HepG2 Assay for human p53 Transcription Factor (AID 2282994); conditions: HepG2 p53 cis-element reporter, Attagene mRNA; actives raise or lower the signal
Chain of Cellular tumor antigen p53 (Homo sapiens) (P04637 whole entry, looked up): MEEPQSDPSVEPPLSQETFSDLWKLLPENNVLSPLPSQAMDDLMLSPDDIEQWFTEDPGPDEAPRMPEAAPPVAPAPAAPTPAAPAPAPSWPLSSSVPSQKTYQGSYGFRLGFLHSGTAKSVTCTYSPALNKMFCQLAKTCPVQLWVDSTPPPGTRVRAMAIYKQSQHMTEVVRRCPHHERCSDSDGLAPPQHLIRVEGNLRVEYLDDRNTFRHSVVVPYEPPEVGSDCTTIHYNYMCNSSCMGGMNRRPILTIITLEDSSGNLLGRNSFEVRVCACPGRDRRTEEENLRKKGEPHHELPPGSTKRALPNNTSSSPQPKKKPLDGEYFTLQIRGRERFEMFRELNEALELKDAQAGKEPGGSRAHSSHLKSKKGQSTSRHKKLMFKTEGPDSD
Procedure, shortened: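 HepG2, transient MRTU transfection (cis promoter elements, endogenous TFs); 24 h dosing; RNA isolation, RT-PCR, 6-FAM primer extension, HpaI digest, CE fluorescence; bidirectional fit vs DMSO.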

[9] = BSK_3C_TissueFactor: BioMAP Diversity Plus: 3C Assay for Tissue Factor Biomarker Activity (AID 2282997); conditions: BioMAP 3C HUVEC, tissue factor biomarker readout; actives raise or lower the signal
Procedure, shortened: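 Dosing of human umbilical vein endothelial cells preceded a 24 h incubation. Tissue Factor was then read by ELISA, with increases and decreases both scored relative to DMSO controls.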

[10] = BSK_3C_uPAR: BioMAP Diversity Plus: 3C Assay for Urokinase-type plasminogen activator receptor (uPAR) Biomarker Activity (AID 2282998); conditions: BioMAP 3C HUVEC, uPAR biomarker ELISA; actives raise or lower the signal
Procedure, shortened: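 Human umbilical vein endothelial primary cells were exposed to test chemical for 24 h. Cell-surface uPAR was then quantified by ELISA, and responses were fitted bidirectionally against DMSO as negative control and baseline.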

[11] = BSK_3C_VCAM1: BioMAP Diversity Plus: 3C Assay for Vascular cell adhesion molecule 1 (VCAM1) Biomarker Activity (AID 2282999); conditions: BioMAP 3C HUVEC, VCAM1 ELISA, cytokine-stimulated; actives raise or lower the signal
Procedure, shortened: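 Endothelial cells from human umbilical vein are treated with test chemical. At 24 h, VCAM-1 is measured by ELISA, and responses in either direction are fitted relative to DMSO.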

[12] = BSK_4H_Eotaxin3: BioMAP Diversity Plus: 4H Assay for Eotaxin 3 Biomarker Activity (AID 2283000); conditions: primary human endothelial cells (HUVEC); actives raise or lower the signal
Procedure, shortened: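 Human umbilical vein endothelial cells (BSK_4H system) dosed with test chemical; Eotaxin-3 (CCL26) measured by ELISA 24 h after dosing. Bidirectional curve fitting relative to DMSO negative control as baseline.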

[13] = target: human Peroxisome Proliferator-activated Receptor delta (PPARd), PPARD (gene 5467) (UniProt Q03181); test: ATG_PPARd_TRANS: Attagene TRANS-FACTORIAL HepG2 Assay for human Peroxisome Proliferator-activated Receptor delta (PPARd) (AID 2283002; active = hit-call score of the fitted dose curve at least 0.9, where 1 is the maximum)
Chain of human Peroxisome Proliferator-activated Receptor delta (PPARd), PPARD (gene 5467) (Q03181 whole entry, looked up, the tested form may be a part): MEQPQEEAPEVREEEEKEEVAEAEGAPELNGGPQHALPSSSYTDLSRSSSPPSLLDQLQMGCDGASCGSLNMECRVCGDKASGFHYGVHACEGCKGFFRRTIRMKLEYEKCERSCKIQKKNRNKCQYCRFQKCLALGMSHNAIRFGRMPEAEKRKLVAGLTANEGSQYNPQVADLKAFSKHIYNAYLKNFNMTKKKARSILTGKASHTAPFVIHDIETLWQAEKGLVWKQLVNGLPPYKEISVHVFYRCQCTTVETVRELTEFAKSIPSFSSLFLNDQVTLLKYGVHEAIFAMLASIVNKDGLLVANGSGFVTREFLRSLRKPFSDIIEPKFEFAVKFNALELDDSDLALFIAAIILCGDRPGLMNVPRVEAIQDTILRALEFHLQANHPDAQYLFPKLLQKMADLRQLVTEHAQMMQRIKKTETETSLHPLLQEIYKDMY
Procedure, shortened: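 Read-out is induced reporter mRNA, quantified by RT-PCR with fluorescent labelling and capillary electrophoresis after 24 h dosing. Cells are HepG2 transiently carrying multiple GAL4-UAS reporter units driven by exogenous NR-GAL4 chimeras; DMSO serves as baseline.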

[14] = read-out: Intercellular Adhesion Molecule 1 (ICAM1), ICAM1 (gene 3383); test: BSK_3C_ICAM1: BioMAP Diversity Plus: 3C Assay for Intercellular Adhesion Molecule 1 (ICAM1) Biomarker Activity (AID 2283003); conditions: primary human endothelial cells (HUVEC); actives raise or lower the signal
Procedure, shortened: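 ICAM-1 levels measured by ELISA after HUVEC cultures in the 3C system had been dosed for 24 h. Gain or loss of signal relative to DMSO was fitted in both directions.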

[15] = target: Nuclear receptor subfamily 4 group A member 2 (Homo sapiens) (UniProt P43354); test: ATG_NURR1_TRANS: Attagene TRANS-FACTORIAL HepG2 Assay for human Nuclear Receptor Related Protein 1 (NURR1) (AID 2282985; active = hit-call score of the fitted dose curve at least 0.9, where 1 is the maximum); conditions: HepG2 Attagene TRANS reporter, mRNA readout
Chain of Nuclear receptor subfamily 4 group A member 2 (Homo sapiens) (P43354 whole entry, looked up, the tested form may be a part): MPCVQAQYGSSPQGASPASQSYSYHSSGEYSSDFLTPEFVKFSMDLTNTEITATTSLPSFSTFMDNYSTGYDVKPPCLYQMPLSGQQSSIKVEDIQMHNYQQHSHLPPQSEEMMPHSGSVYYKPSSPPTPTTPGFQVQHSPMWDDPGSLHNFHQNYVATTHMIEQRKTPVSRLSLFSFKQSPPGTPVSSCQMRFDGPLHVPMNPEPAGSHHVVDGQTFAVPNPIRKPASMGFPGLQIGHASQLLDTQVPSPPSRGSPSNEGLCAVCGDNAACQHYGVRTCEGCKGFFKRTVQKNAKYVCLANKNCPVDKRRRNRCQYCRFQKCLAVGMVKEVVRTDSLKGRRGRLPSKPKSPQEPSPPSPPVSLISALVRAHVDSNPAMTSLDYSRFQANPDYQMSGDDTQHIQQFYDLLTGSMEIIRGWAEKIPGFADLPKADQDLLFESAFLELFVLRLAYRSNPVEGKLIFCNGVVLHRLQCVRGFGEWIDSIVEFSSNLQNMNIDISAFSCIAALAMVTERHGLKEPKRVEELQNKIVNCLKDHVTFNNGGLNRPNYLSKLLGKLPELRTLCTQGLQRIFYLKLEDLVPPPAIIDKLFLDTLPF
Procedure, shortened: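 Transient transfection of HepG2, human liver cells, with multiple GAL4-UAS reporter transcription units. Cells dosed 24 h, RNA isolated, reverse-transcribed, PCR-amplified, FAM-labelled, HpaI-digested, sized by capillary electrophoresis. DMSO served as negative control.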

[16] = ATG_Oct_MLP_CIS: Attagene CIS-FACTORIAL HepG2 Assay for human Octamer-Binding Transcription Factor (Oct) (AID 2282993); conditions: HepG2 Attagene cis-factorial Oct reporter, mRNA; actives raise or lower the signal
Procedure, shortened: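 HepG2 cells transiently transfected with cis-promoter-driven multiplexed reporter transcription units, dosed for 24 h. Reporter mRNA quantified by RT-PCR, fluorescent labelling, HpaI digestion and capillary electrophoresis; bidirectional fits versus DMSO baseline.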

[17] = target: human Retinoic Acid Receptor beta (RARb), RARB (gene 5915) (UniProt P10826); test: ATG_RARb_TRANS: Attagene TRANS-FACTORIAL HepG2 Assay for human Retinoic Acid Receptor beta (AID 2283004; active = hit-call score of the fitted dose curve at least 0.9, where 1 is the maximum)
Chain of human Retinoic Acid Receptor beta (RARb), RARB (gene 5915) (P10826 whole entry, looked up, the tested form may be a part): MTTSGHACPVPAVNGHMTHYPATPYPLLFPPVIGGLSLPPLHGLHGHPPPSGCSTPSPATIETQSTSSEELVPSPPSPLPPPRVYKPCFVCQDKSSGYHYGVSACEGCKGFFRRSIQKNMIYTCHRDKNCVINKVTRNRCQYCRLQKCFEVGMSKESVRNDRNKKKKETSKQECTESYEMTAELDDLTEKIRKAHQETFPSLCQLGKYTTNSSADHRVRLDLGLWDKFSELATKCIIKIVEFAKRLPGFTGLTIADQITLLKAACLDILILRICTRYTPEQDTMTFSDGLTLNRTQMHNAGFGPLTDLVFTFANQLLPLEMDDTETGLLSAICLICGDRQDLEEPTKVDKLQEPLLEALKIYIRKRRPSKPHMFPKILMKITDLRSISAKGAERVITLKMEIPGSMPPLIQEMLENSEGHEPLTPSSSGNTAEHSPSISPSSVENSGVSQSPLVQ
Procedure, shortened: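 Induction of reporter mRNA from a chimeric RARb-Gal4 construct was measured by RT-PCR, FAM labelling, HpaI digestion and capillary electrophoresis. Measurements followed 24 h compound treatment of transiently transfected human HepG2 liver cells, with DMSO as baseline.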

[18] = ATG_M_32_TRANS: Attagene TRANS-FACTORIAL HepG2 Assay for M32 Transcription Factor (Internal Marker) (AID 2282984; active = hit-call score of the fitted dose curve at least 0.9, where 1 is the maximum;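 note: transcript level of a background control reporter unit measured by RT-PCR and capillary electrophoresis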); conditions: HepG2 Attagene TRANS M32 internal marker reporter
Procedure, shortened: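 Measures reporter mRNA induction in human HepG2 liver cells after 24 h chemical treatment. Transcripts from transiently transfected GAL4-UAS reporter units are amplified, fluorescently labelled and sized by capillary electrophoresis; gain of signal relative to DMSO.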

[19] = target: human Peroxisome Proliferator-activated Receptor alpha (PPARa), PPARA (gene 5465) (UniProt Q07869); test: ATG_PPARa_TRANS: Attagene TRANS-FACTORIAL HepG2 Assay for human Peroxisome Proliferator-activated Receptor alpha (PPARa) (AID 2283001; active = hit-call score of the fitted dose curve at least 0.9, where 1 is the maximum)
Chain of human Peroxisome Proliferator-activated Receptor alpha (PPARa), PPARA (gene 5465) (Q07869 whole entry, looked up, the tested form may be a part): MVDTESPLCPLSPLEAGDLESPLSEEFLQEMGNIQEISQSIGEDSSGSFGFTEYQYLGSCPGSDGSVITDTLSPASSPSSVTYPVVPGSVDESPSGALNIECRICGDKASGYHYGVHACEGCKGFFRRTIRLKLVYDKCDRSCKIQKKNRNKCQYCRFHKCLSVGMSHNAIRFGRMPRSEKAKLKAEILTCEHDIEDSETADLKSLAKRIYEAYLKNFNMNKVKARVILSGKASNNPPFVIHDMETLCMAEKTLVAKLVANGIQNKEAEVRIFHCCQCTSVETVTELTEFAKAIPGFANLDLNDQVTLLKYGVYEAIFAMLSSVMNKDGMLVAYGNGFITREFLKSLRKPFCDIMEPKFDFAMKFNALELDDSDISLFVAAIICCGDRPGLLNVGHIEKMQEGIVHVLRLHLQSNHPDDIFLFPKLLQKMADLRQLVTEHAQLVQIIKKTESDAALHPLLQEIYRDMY
Procedure, shortened: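 Read-out is fluorescence of reporter cDNA fragments resolved by capillary electrophoresis after RT-PCR. Human HepG2 liver cells carried transfected PPARa-Gal4 chimera and GAL4-UAS reporter units, treated 24 h; activity scored as increase over DMSO.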

Measured: AC50

O=C(N[C@H](c1ccccc1)[C@@H]1CN2CCC1CC2)c1c(Cl)ccc(C(F)(F)F)c1Cl
active: [7] 3.02 µM | [10] 17.7 µM
not listed: [15] | [16] | [17] | [18] | [19]
inactive: all other assays above

N#CC(Br)(Br)C(N)=O
active: [7] 100 µM
not listed: [6] | [18] | [19]
inactive: all other assays above

CC(C)(O)c1cnn2c(-c3ccc(F)c(-c4c(F)cccc4C#N)c3)cnc2n1
active: [3] 8.4 µM | [7] 19.8 µM | [8] 8.54 µM | [9] 28.2 µM | [10] 31.3 µM | [11] 35.3 µM | [12] 33.6 µM
not listed: [1] | [15] | [17]
inactive: all other assays above

C[N+](C)(C)CC1CO1 (configuration not stated)
not listed: [1] | [6] | [13] | [15] | [17] | [19]
inactive: all other assays above

COP(=S)(OC)SCN1C(=O)c2ccccc2C1=O
active: [9] 7.76 µM
not listed: [1] | [6] | [16] | [17] | [18]
inactive: all other assays above

CC(C)(C)OOC(C)(C)CCC(C)(C)OOC(C)(C)C
active: [7] 75.2 µM | [17] 24.7 µM
not listed: [6] | [13] | [18] | [19]
inactive: all other assays above

c1ccc(C2CO2)cc1 (configuration not stated)
not listed: [1] | [6] | [13] | [16] | [17]
inactive: all other assays above

Source: PubChem BioAssay (EPA / NIEHS)
